Data from PubChem BioAssay (NCI).
The panel holds about 83,000 compounds, 20% with a hit somewhere; the sample as a whole holds those more often.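 The test compound was applied at a single concentration to cells in 96-well plates for 48 hours, and percent growth was recorded.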 Active and inactive are the calls of the source. How the source made its calls: active means growth percent below 10; inactive means the rest.

Key:
Experiment in all cases: NCI-60 one-dose screen, 48 h (100 = growth as untreated, 0 = no growth, -100 = all killed)
[1] = test system: SR leukemia; details: 10 µM unless noted
[2] = test system: RPMI-8226 leukemia; details: 10 µM unless noted
[3] = test system: OVCAR-8 ovarian; details: 10 µM unless noted
[4] = test system: OVCAR-5 ovarian; details: 10 µM unless noted
[5] = test system: SK-OV-3 ovarian; details: 10 µM unless noted
[6] = test system: IGROV1 ovarian; details: 10 µM unless noted
[7] = test system: OVCAR-3 ovarian; details: 10 µM unless noted
[8] = test system: HS 578T breast; details: 10 µM unless noted
[9] = test system: NCI/ADR-RES ovarian; details: 10 µM unless noted
[10] = test system: OVCAR-4 ovarian; details: 10 µM

Measured: growth

Clc1ccc(/C=N/Nc2nc3ccccc3s2)c(Cl)c1
inactive: [1] 91% | [2] 91.2% | [3] 79.3% | [4] 103% | [5] 74% | [6] 67% | [7] 87.3% | [8] 84.8% | [9] 89.7%

CCN(CC)c1ccc2cc(C(Nc3ccc(Cl)cc3)c3nnnn3C(C)(C)C)c(=O)oc2c1 (configuration not stated)
inactive: [1] 101% | [2] 88.4% | [3] 89.9% | [4] 90.2% | [5] 105% | [6] 93.6% | [7] 94.4% | [8] 89.4% | [9] 97.7%

Cc1cnc([C@]23CC[C@@H](C)[C@H](C)[C@H]2C2=CC[C@@H]4[C@@]5(C)Cc6c([nH]c7ccccc67)C(C)(C)[C@@H]5CC[C@@]4(C)[C@]2(C)CC3)o1
inactive: [1] 121% [100 µM] | [2] 26.6% [100 µM] | [3] 39.3% [100 µM] | [4] 59.7% [100 µM] | [5] 73.9% [100 µM] | [6] 25.9% [100 µM] | [7] 83.8% [100 µM] | [8] 70.2% [100 µM] | [9] 68.3% [100 µM]

C=C(C)[C@@H]1CC[C@]2(c3ncc(C)o3)CC[C@]3(C)[C@H](CC[C@@H]4[C@@](C)(CCC#N)[C@H](C(=C)C)CC[C@]43C)[C@@H]12
inactive: [1] 14.9% [100 µM]
active: [2] -41% [100 µM] | [3] -78.1% [100 µM] | [4] -97.2% [100 µM] | [5] -88.4% [100 µM] | [6] -87.6% [100 µM] | [7] -80.4% [100 µM] | [8] -28% [100 µM] | [9] -82.9% [100 µM]

CO[C@H]1CC[C@@]2(C)C(=CC[C@H]3[C@@H]4C[C@H](O)C[C@@]4(C)CC[C@@H]32)C1
inactive: [1] 14.1% | [2] 54.5% | [3] 82.5% | [4] 102% | [5] 39.1% | [6] 53.8% | [7] 28.7% | [8] 60.8% | [9] 39.1%

COc1cc(/C=C/C(=O)/C=C/c2ccc(-n3ccnc3)cc2)ccc1O
inactive: [1] 25.1% | [3] 29.2% | [4] 100% | [5] 91.5% | [7] 34.4% | [8] 86% | [9] 99%
active: [2] -5.38% | [6] -28.4%

COC(=O)[C@]12CCC(C)(C)C[C@H]1C1=CC[C@@H]3[C@@]4(C)C/C(=C/c5cccnc5)C(=O)C(C)(C)[C@@H]4CC[C@@]3(C)[C@]1(C)CC2
active: [2] -38.4% [100 µM] | [3] 0.407% [100 µM] | [4] -19.5% [100 µM] | [5] 7.52% [100 µM] | [6] -34.2% [100 µM] | [7] -1.73% [100 µM] | [8] -18.5% [100 µM] | [9] -40.5% [100 µM]
inactive: [1] 47.7% [100 µM]

CC(C)=CCC[C@](C)(O)[C@H]1CC[C@]2(C)[C@@H]1CC[C@@H]1[C@@]3(C)CC[C@H](OC(=O)CCC(=O)O)C(C)(C)[C@@H]3CC[C@]12C
inactive: [1] 29% [100 µM] | [3] 24.7% [100 µM] | [4] 41.7% [100 µM] | [5] 42.4% [100 µM] | [6] 15.3% [100 µM] | [8] 41.2% [100 µM] | [9] 29.9% [100 µM]
active: [2] 9.12% [100 µM] | [7] -32.1% [100 µM]

Cc1ccc(-n2nc3n(/c2=N\C(=O)NS(=O)(=O)c2ccc(C)cc2)CCN3C2=NCCN2)cc1
inactive: [1] 135% | [2] 106% | [3] 103% | [4] 95.4% | [5] 99.1% | [6] 104% | [7] 109% | [8] 99.7% | [9] 105%

C[C@H]1[C@H](C)CC[C@]2(C(=O)O)CC[C@]3(C)C(=CC[C@@H]4[C@@]5(C)C/C(=C/c6ccco6)C(=O)C(C)(C)[C@@H]5CC[C@]43C)[C@H]12
active: [2] -19.3% [100 µM] | [3] -19% [100 µM] | [4] -48.8% [100 µM] | [5] -17.3% [100 µM] | [6] -59.6% [100 µM] | [7] -74.5% [100 µM] | [8] -13.9% [100 µM] | [9] -58.9% [100 µM]
inactive: [1] 31.2% [100 µM]

CCOC(=O)c1cnc2ccc(Br)cc2c1Nc1cccc(S(N)(=O)=O)c1
inactive: [1] 94.6% | [2] 97% | [3] 92.8% | [4] 93.6% | [5] 105% | [6] 99.6% | [7] 102% | [8] 98.5% | [9] 97.4%

O=C1Nc2ccccc2/C1=C/C(=O)c1ccc(N2CCOCC2)cc1
inactive: [1] 26.7% | [2] 79.6% | [3] 82.9% | [4] 96.9% | [5] 106% | [6] 70.3% | [7] 60.9% | [8] 84% | [9] 100%

CC1=CCc2ccccc21
inactive: [1] 98.6% | [2] 95% | [3] 101% | [4] 102% | [5] 101% | [6] 88.5% | [7] 106% | [8] 98.3% | [9] 98.1%

CC(C)=CC/C=C(/C)[C@H]1CC[C@]2(C)[C@@H]1CC[C@@H]1[C@@]3(C)CCCNC(C)(C)[C@@H]3CC[C@]12C
active: [2] -40.1% [100 µM] | [3] -29.5% [100 µM] | [4] -85.9% [100 µM] | [5] -66.8% [100 µM] | [6] -74.1% [100 µM] | [7] -47.8% [100 µM] | [8] -50.2% [100 µM] | [9] -69.6% [100 µM]
inactive: [1] 15.2% [100 µM]

CCN(CC)c1ccc2cc(C(Nc3ccc(C)cc3)c3nnnn3C(C)(C)C)c(=O)oc2c1 (configuration not stated)
inactive: [1] 94.5% | [2] 87.4% | [3] 98.4% | [4] 101% | [5] 102% | [6] 97.4% | [7] 101% | [8] 90.7% | [9] 90.6%

C=C(C)[C@@H]1CC[C@]2(C)[C@H](C(=O)C=C3[C@@H]4C[C@](C)(C(=O)N5CCN(C)CC5)CC[C@]4(C)CC[C@]32C)[C@@]1(C)CCC#N
inactive: [1] 34.7% [100 µM]
active: [2] -54.5% [100 µM] | [3] -70.9% [100 µM] | [4] -75.9% [100 µM] | [5] -76.1% [100 µM] | [6] -76% [100 µM] | [7] -76.6% [100 µM] | [8] -54.8% [100 µM] | [9] -81.3% [100 µM]

C=C(C)[C@@H]1CC[C@]2(C(=O)NCCCCCCN(CCCN)CCCN)CC[C@]3(C)[C@H](CC[C@@H]4[C@@]5(C)CC[C@H](OCCCN)C(C)(C)[C@@H]5CC[C@]43C)[C@@H]12
inactive: [1] 18.4% [100 µM] | [2] 29.3% [100 µM] | [4] 90.5% [100 µM] | [5] 97.9% [100 µM] | [6] 27.3% [100 µM] | [8] 94.9% [100 µM] | [9] 86.3% [100 µM]
active: [3] -28.3% [100 µM]

CC(C)=CC/C=C(/C)[C@H]1CC[C@]2(C)[C@@H]1CC[C@@H]1[C@@]3(C)CC/C(=N/O)C(C)(C)[C@@H]3CC[C@]12C
inactive: [1] 45.2% [100 µM] | [2] 52% [100 µM] | [3] 40.8% [100 µM] | [4] 80.6% [100 µM] | [6] 76.2% [100 µM] | [7] 52.4% [100 µM] | [8] 64.3% [100 µM] | [9] 63.9% [100 µM]

O=C1CN(Cc2ccc(C(=O)NO)cc2)C(=O)[C@@H](Cc2ccccc2)N1
inactive: [1] 113% | [2] 102% | [3] 95.6% | [4] 101% | [5] 96.5% | [6] 106% | [8] 101% | [9] 110%

CC1(C)CC[C@]23CC[C@]4(C)[C@H](CC[C@@H]5[C@@]6(C)C/C(=C/c7cccnc7)C(=O)C(C)(C)[C@@H]6CC[C@]54C)[C@H]2[C@H]1OC3=O
inactive: [1] 42.4% [100 µM] | [2] 11.3% [100 µM] | [3] 42.4% [100 µM] | [4] 79.7% [100 µM] | [6] 66.8% [100 µM] | [7] 49.3% [100 µM] | [8] 54.6% [100 µM] | [9] 50.1% [100 µM]

O=c1[nH]c2cc(Cl)c(Cl)cc2n2cc3ncccc3c12
inactive: [1] 27.4% | [2] 76.1% | [3] 82.4% | [4] 146% | [5] 98.9% | [6] 86.2% | [7] 84.5% | [8] 99.2% | [9] 81.8%

CSc1nc(N)c(N=Nc2ccc(S(=O)(=O)Nc3nnc(C)s3)cc2)c(=O)[nH]1
inactive: [1] 110% | [2] 132% | [3] 103% | [4] 113% | [5] 96.9% | [6] 126% | [8] 89.4% | [9] 113%

COCCCNc1nc(NC(=O)c2cc(OC)cc(OC)c2)cc(-c2cccnc2)n1
inactive: [1] 80.6% | [2] 69.3% | [4] 95.7% | [10] 108% | [5] 105% | [6] 102% | [7] 113% | [8] 95.3% | [9] 83.5%
